Source: PMC11006913

What was measured:
Assay in all cases: PBM; 200 nM protein, PBS
Settings in all cases: dsDNA, one strand shown
HESX1 [1] = biological target: HESX1 (Homo sapiens, UniProt Q9UBX0 95-180, R165K)
SHOX [2] = biological target: SHOX (Homo sapiens, UniProt O15266 103-189)
ALX4 [3] = biological target: ALX4 (Homo sapiens, UniProt Q9H161 200-286)
ALX4 [4] = biological target: ALX4 (Homo sapiens, UniProt Q9H161 200-286, Q225E)
HESX1 [5] = biological target: HESX1 (Homo sapiens, UniProt Q9UBX0 95-180)
Sequence of HESX1 (Homo sapiens, UniProt Q9UBX0 95-180) (Q9UBX0 95-180): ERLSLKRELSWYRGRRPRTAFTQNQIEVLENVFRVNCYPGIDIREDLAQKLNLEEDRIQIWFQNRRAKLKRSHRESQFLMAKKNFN

SHOX [6] = biological target: SHOX (Homo sapiens, UniProt O15266 103-189, R173C)
Sequence of SHOX (Homo sapiens, UniProt O15266 103-189, R173C) (O15266 103-189 R173C): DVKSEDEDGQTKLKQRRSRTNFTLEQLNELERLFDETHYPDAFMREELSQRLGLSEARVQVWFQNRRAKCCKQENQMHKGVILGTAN

PROP1 [7] = biological target: PROP1 (Homo sapiens, UniProt O75360 56-141)
Sequence of PROP1 (Homo sapiens, UniProt O75360 56-141) (O75360 56-141): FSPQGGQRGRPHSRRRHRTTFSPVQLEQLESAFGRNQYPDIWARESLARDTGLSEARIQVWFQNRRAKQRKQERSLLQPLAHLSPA

HESX1 [8] = biological target: HESX1 (Homo sapiens, UniProt Q9UBX0 95-180, R109Q)
Sequence of HESX1 (Homo sapiens, UniProt Q9UBX0 95-180, R109Q) (Q9UBX0 95-180 R109Q): as the sequence (Q9UBX0 95-180) above, with R15Q counted along it

PROP1 [9] = biological target: PROP1 (Homo sapiens, UniProt O75360 56-141, R99H)
Sequence of PROP1 (Homo sapiens, UniProt O75360 56-141, R99H) (O75360 56-141 R99H): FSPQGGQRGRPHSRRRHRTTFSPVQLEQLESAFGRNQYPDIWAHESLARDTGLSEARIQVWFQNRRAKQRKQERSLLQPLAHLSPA

ALX3 = ALX3 (Homo sapiens, UniProt O95076 139-225, L168Q)
Sequence of ALX3 (O95076 139-225 L168Q): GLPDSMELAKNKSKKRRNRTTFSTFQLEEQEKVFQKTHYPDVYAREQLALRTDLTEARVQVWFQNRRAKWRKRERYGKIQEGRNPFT

HESX1 [10] = biological target: HESX1 (Homo sapiens, UniProt Q9UBX0 95-180, P111T)
Sequence of HESX1 (Homo sapiens, UniProt Q9UBX0 95-180, P111T) (Q9UBX0 95-180 P111T): as the sequence (Q9UBX0 95-180) above, with P17T counted along it

PROP1 [11] = biological target: PROP1 (Homo sapiens, UniProt O75360 56-141, F88S)
Sequence of PROP1 (Homo sapiens, UniProt O75360 56-141, F88S) (O75360 56-141 F88S): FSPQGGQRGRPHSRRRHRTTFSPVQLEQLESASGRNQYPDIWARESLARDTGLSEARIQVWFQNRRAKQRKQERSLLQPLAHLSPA

HESX1 [12] = biological target: HESX1 (Homo sapiens, UniProt Q9UBX0 95-180, F115L)
Sequence of HESX1 (Homo sapiens, UniProt Q9UBX0 95-180, F115L) (Q9UBX0 95-180 F115L): as the sequence (Q9UBX0 95-180) above, with F21L counted along it

PRRX1 [13] = biological target: PRRX1 (Homo sapiens, UniProt P54821 80-166, F113S)
Sequence of PRRX1 (Homo sapiens, UniProt P54821 80-166, F113S) (P54821 80-166 F113S): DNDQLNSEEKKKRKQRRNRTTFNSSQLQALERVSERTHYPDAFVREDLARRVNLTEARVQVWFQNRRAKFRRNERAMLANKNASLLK

MSX2 [14] = biological target: MSX2 (Homo sapiens, UniProt P35548 130-214, R199I)
Sequence of MSX2 (Homo sapiens, UniProt P35548 130-214, R199I) (P35548 130-214 R199I): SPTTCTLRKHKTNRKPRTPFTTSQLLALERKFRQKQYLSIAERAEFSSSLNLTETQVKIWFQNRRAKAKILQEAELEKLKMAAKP

ALX1 [15] = biological target: ALX1 (Homo sapiens, UniProt Q15699 118-204, L144V)
Sequence of ALX1 (Homo sapiens, UniProt Q15699 118-204, L144V) (Q15699 118-204 L144V): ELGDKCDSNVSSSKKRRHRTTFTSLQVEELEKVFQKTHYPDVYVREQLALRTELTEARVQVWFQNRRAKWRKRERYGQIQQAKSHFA

ALX1 [16] = biological target: ALX1 (Homo sapiens, UniProt Q15699 118-204, L144R)
Sequence of ALX1 (Homo sapiens, UniProt Q15699 118-204, L144R) (Q15699 118-204 L144R): as the sequence (Q15699 118-204 L144V) above, with V27R counted along it

ALX1 [17] = biological target: ALX1 (Homo sapiens, UniProt Q15699 118-204)
Sequence of ALX1 (Homo sapiens, UniProt Q15699 118-204) (Q15699 118-204): as the sequence (Q15699 118-204 L144V) above, with V27L counted along it

PRRX1 [18] = biological target: PRRX1 (Homo sapiens, UniProt P54821 80-166)
Sequence of PRRX1 (Homo sapiens, UniProt P54821 80-166) (P54821 80-166): as the sequence (P54821 80-166 F113S) above, with S34F counted along it

MSX2 [19] = biological target: MSX2 (Homo sapiens, UniProt P35548 130-214, F161Y)
Sequence of MSX2 (Homo sapiens, UniProt P35548 130-214, F161Y) (P35548 130-214 F161Y): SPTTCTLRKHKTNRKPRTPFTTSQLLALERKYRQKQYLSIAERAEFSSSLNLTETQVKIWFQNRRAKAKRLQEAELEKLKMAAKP

Sequence of HESX1 (Homo sapiens, UniProt Q9UBX0 95-180, R165K) (Q9UBX0 95-180 R165K): as the sequence (Q9UBX0 95-180) above, with R71K counted along it
Sequence of SHOX (Homo sapiens, UniProt O15266 103-189) (O15266 103-189): as the sequence (O15266 103-189 R173C) above, with C71R counted along it
Sequence of ALX4 (Homo sapiens, UniProt Q9H161 200-286) (Q9H161 200-286): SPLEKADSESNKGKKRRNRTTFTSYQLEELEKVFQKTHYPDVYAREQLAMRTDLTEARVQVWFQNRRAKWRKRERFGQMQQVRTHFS
Sequence of ALX4 (Homo sapiens, UniProt Q9H161 200-286, Q225E) (Q9H161 200-286 Q225E): as the sequence (Q9H161 200-286) above, with Q26E counted along it

Sequence	binding signal (HESX1 [1])	binding signal (SHOX [2])	binding signal (ALX4 [3])	binding signal (ALX4 [4])	binding signal (HESX1 [5])	binding signal (SHOX [6])	binding signal (PROP1 [7])	binding signal (HESX1 [8])	binding signal (PROP1 [9])	binding signal (ALX3)	binding signal (HESX1 [10])	binding signal (PROP1 [11])	binding signal (HESX1 [12])	binding signal (PRRX1 [13])	binding signal (MSX2 [14])	binding signal (ALX1 [15])	binding signal (ALX1 [16])	binding signal (ALX1 [17])	binding signal (PRRX1 [18])	binding signal (MSX2 [19])
AATTAAGG	11.4 upbm affinity estimate (log intensity, higher = more binding, comparable within an allelic series)	11.7 upbm affinity estimate (log intensity, higher = more binding, comparable within an allelic series)	13.6 upbm affinity estimate (log intensity, higher = more binding, comparable within an allelic series)	12.8 upbm affinity estimate (log intensity, higher = more binding, comparable within an allelic series)	11.4 upbm affinity estimate (log intensity, higher = more binding, comparable within an allelic series)	9.49 upbm affinity estimate (log intensity, higher = more binding, comparable within an allelic series)	11 upbm affinity estimate (log intensity, higher = more binding, comparable within an allelic series)	8.76 upbm affinity estimate (log intensity, higher = more binding, comparable within an allelic series)	10.8 upbm affinity estimate (log intensity, higher = more binding, comparable within an allelic series)	10.4 upbm affinity estimate (log intensity, higher = more binding, comparable within an allelic series)	10.3 upbm affinity estimate (log intensity, higher = more binding, comparable within an allelic series)	7.57 upbm affinity estimate (log intensity, higher = more binding, comparable within an allelic series)	7.55 upbm affinity estimate (log intensity, higher = more binding, comparable within an allelic series)	–	–	–	–	–	–	–
GAGGGGGC	6.47 upbm affinity estimate (log intensity, higher = more binding, comparable within an allelic series)	–	–	–	6.37 upbm affinity estimate (log intensity, higher = more binding, comparable within an allelic series)	–	–	6.41 upbm affinity estimate (log intensity, higher = more binding, comparable within an allelic series)	–	–	6.44 upbm affinity estimate (log intensity, higher = more binding, comparable within an allelic series)	–	6.41 upbm affinity estimate (log intensity, higher = more binding, comparable within an allelic series)	–	–	–	–	–	–	–
AATTAACG	11.7 upbm affinity estimate (log intensity, higher = more binding, comparable within an allelic series)	11.6 upbm affinity estimate (log intensity, higher = more binding, comparable within an allelic series)	13.9 upbm affinity estimate (log intensity, higher = more binding, comparable within an allelic series)	13 upbm affinity estimate (log intensity, higher = more binding, comparable within an allelic series)	11.7 upbm affinity estimate (log intensity, higher = more binding, comparable within an allelic series)	9.39 upbm affinity estimate (log intensity, higher = more binding, comparable within an allelic series)	11.3 upbm affinity estimate (log intensity, higher = more binding, comparable within an allelic series)	8.98 upbm affinity estimate (log intensity, higher = more binding, comparable within an allelic series)	11.2 upbm affinity estimate (log intensity, higher = more binding, comparable within an allelic series)	10.5 upbm affinity estimate (log intensity, higher = more binding, comparable within an allelic series)	10.4 upbm affinity estimate (log intensity, higher = more binding, comparable within an allelic series)	7.84 upbm affinity estimate (log intensity, higher = more binding, comparable within an allelic series)	7.64 upbm affinity estimate (log intensity, higher = more binding, comparable within an allelic series)	11.1 upbm affinity estimate (log intensity, higher = more binding, comparable within an allelic series)	12.2 upbm affinity estimate (log intensity, higher = more binding, comparable within an allelic series)	11.6 upbm affinity estimate (log intensity, higher = more binding, comparable within an allelic series)	11.2 upbm affinity estimate (log intensity, higher = more binding, comparable within an allelic series)	12.2 upbm affinity estimate (log intensity, higher = more binding, comparable within an allelic series)	13.3 upbm affinity estimate (log intensity, higher = more binding, comparable within an allelic series)	–
AGGGACCG	6.62 upbm affinity estimate (log intensity, higher = more binding, comparable within an allelic series)	7.23 upbm affinity estimate (log intensity, higher = more binding, comparable within an allelic series)	–	–	6.41 upbm affinity estimate (log intensity, higher = more binding, comparable within an allelic series)	7.13 upbm affinity estimate (log intensity, higher = more binding, comparable within an allelic series)	–	6.42 upbm affinity estimate (log intensity, higher = more binding, comparable within an allelic series)	–	–	6.58 upbm affinity estimate (log intensity, higher = more binding, comparable within an allelic series)	–	6.26 upbm affinity estimate (log intensity, higher = more binding, comparable within an allelic series)	–	–	–	–	–	–	–
CAATTACG	12 upbm affinity estimate (log intensity, higher = more binding, comparable within an allelic series)	11.8 upbm affinity estimate (log intensity, higher = more binding, comparable within an allelic series)	–	–	12.1 upbm affinity estimate (log intensity, higher = more binding, comparable within an allelic series)	9.27 upbm affinity estimate (log intensity, higher = more binding, comparable within an allelic series)	–	8.68 upbm affinity estimate (log intensity, higher = more binding, comparable within an allelic series)	11 upbm affinity estimate (log intensity, higher = more binding, comparable within an allelic series)	–	10.6 upbm affinity estimate (log intensity, higher = more binding, comparable within an allelic series)	–	7.47 upbm affinity estimate (log intensity, higher = more binding, comparable within an allelic series)	–	12.5 upbm affinity estimate (log intensity, higher = more binding, comparable within an allelic series)	11.2 upbm affinity estimate (log intensity, higher = more binding, comparable within an allelic series)	10.9 upbm affinity estimate (log intensity, higher = more binding, comparable within an allelic series)	12.1 upbm affinity estimate (log intensity, higher = more binding, comparable within an allelic series)	–	13.4 upbm affinity estimate (log intensity, higher = more binding, comparable within an allelic series)
AATTAGTA	11.7 upbm affinity estimate (log intensity, higher = more binding, comparable within an allelic series)	11.6 upbm affinity estimate (log intensity, higher = more binding, comparable within an allelic series)	13.7 upbm affinity estimate (log intensity, higher = more binding, comparable within an allelic series)	12.9 upbm affinity estimate (log intensity, higher = more binding, comparable within an allelic series)	11.7 upbm affinity estimate (log intensity, higher = more binding, comparable within an allelic series)	9.25 upbm affinity estimate (log intensity, higher = more binding, comparable within an allelic series)	11 upbm affinity estimate (log intensity, higher = more binding, comparable within an allelic series)	9.01 upbm affinity estimate (log intensity, higher = more binding, comparable within an allelic series)	11 upbm affinity estimate (log intensity, higher = more binding, comparable within an allelic series)	10.4 upbm affinity estimate (log intensity, higher = more binding, comparable within an allelic series)	10.5 upbm affinity estimate (log intensity, higher = more binding, comparable within an allelic series)	7.8 upbm affinity estimate (log intensity, higher = more binding, comparable within an allelic series)	7.68 upbm affinity estimate (log intensity, higher = more binding, comparable within an allelic series)	11.1 upbm affinity estimate (log intensity, higher = more binding, comparable within an allelic series)	12.3 upbm affinity estimate (log intensity, higher = more binding, comparable within an allelic series)	11.7 upbm affinity estimate (log intensity, higher = more binding, comparable within an allelic series)	11.2 upbm affinity estimate (log intensity, higher = more binding, comparable within an allelic series)	12.3 upbm affinity estimate (log intensity, higher = more binding, comparable within an allelic series)	–	12.9 upbm affinity estimate (log intensity, higher = more binding, comparable within an allelic series)
GAAGGCGC	6.55 upbm affinity estimate (log intensity, higher = more binding, comparable within an allelic series)	7.24 upbm affinity estimate (log intensity, higher = more binding, comparable within an allelic series)	–	–	6.36 upbm affinity estimate (log intensity, higher = more binding, comparable within an allelic series)	7.21 upbm affinity estimate (log intensity, higher = more binding, comparable within an allelic series)	–	6.47 upbm affinity estimate (log intensity, higher = more binding, comparable within an allelic series)	–	–	6.47 upbm affinity estimate (log intensity, higher = more binding, comparable within an allelic series)	–	6.58 upbm affinity estimate (log intensity, higher = more binding, comparable within an allelic series)	–	–	–	–	–	–	–
CAATTACA	11.6 upbm affinity estimate (log intensity, higher = more binding, comparable within an allelic series)	11.4 upbm affinity estimate (log intensity, higher = more binding, comparable within an allelic series)	–	–	11.9 upbm affinity estimate (log intensity, higher = more binding, comparable within an allelic series)	9.07 upbm affinity estimate (log intensity, higher = more binding, comparable within an allelic series)	–	8.6 upbm affinity estimate (log intensity, higher = more binding, comparable within an allelic series)	10.8 upbm affinity estimate (log intensity, higher = more binding, comparable within an allelic series)	–	10.2 upbm affinity estimate (log intensity, higher = more binding, comparable within an allelic series)	–	7.44 upbm affinity estimate (log intensity, higher = more binding, comparable within an allelic series)	10.9 upbm affinity estimate (log intensity, higher = more binding, comparable within an allelic series)	12.5 upbm affinity estimate (log intensity, higher = more binding, comparable within an allelic series)	–	–	–	13.2 upbm affinity estimate (log intensity, higher = more binding, comparable within an allelic series)	13.3 upbm affinity estimate (log intensity, higher = more binding, comparable within an allelic series)
CAATTAGG	12.5 upbm affinity estimate (log intensity, higher = more binding, comparable within an allelic series)	12.1 upbm affinity estimate (log intensity, higher = more binding, comparable within an allelic series)	–	12.8 upbm affinity estimate (log intensity, higher = more binding, comparable within an allelic series)	12.7 upbm affinity estimate (log intensity, higher = more binding, comparable within an allelic series)	9.72 upbm affinity estimate (log intensity, higher = more binding, comparable within an allelic series)	11.3 upbm affinity estimate (log intensity, higher = more binding, comparable within an allelic series)	9.39 upbm affinity estimate (log intensity, higher = more binding, comparable within an allelic series)	11.5 upbm affinity estimate (log intensity, higher = more binding, comparable within an allelic series)	10.4 upbm affinity estimate (log intensity, higher = more binding, comparable within an allelic series)	11.2 upbm affinity estimate (log intensity, higher = more binding, comparable within an allelic series)	7.6 upbm affinity estimate (log intensity, higher = more binding, comparable within an allelic series)	7.73 upbm affinity estimate (log intensity, higher = more binding, comparable within an allelic series)	–	12.7 upbm affinity estimate (log intensity, higher = more binding, comparable within an allelic series)	11.5 upbm affinity estimate (log intensity, higher = more binding, comparable within an allelic series)	10.9 upbm affinity estimate (log intensity, higher = more binding, comparable within an allelic series)	12.1 upbm affinity estimate (log intensity, higher = more binding, comparable within an allelic series)	–	13.4 upbm affinity estimate (log intensity, higher = more binding, comparable within an allelic series)
TAATTGAA	12.9 upbm affinity estimate (log intensity, higher = more binding, comparable within an allelic series)	12 upbm affinity estimate (log intensity, higher = more binding, comparable within an allelic series)	13.9 upbm affinity estimate (log intensity, higher = more binding, comparable within an allelic series)	13.2 upbm affinity estimate (log intensity, higher = more binding, comparable within an allelic series)	12.9 upbm affinity estimate (log intensity, higher = more binding, comparable within an allelic series)	9.58 upbm affinity estimate (log intensity, higher = more binding, comparable within an allelic series)	11.5 upbm affinity estimate (log intensity, higher = more binding, comparable within an allelic series)	9.18 upbm affinity estimate (log intensity, higher = more binding, comparable within an allelic series)	11.6 upbm affinity estimate (log intensity, higher = more binding, comparable within an allelic series)	10.6 upbm affinity estimate (log intensity, higher = more binding, comparable within an allelic series)	11.4 upbm affinity estimate (log intensity, higher = more binding, comparable within an allelic series)	7.68 upbm affinity estimate (log intensity, higher = more binding, comparable within an allelic series)	7.71 upbm affinity estimate (log intensity, higher = more binding, comparable within an allelic series)	11.2 upbm affinity estimate (log intensity, higher = more binding, comparable within an allelic series)	12.5 upbm affinity estimate (log intensity, higher = more binding, comparable within an allelic series)	11.6 upbm affinity estimate (log intensity, higher = more binding, comparable within an allelic series)	11.3 upbm affinity estimate (log intensity, higher = more binding, comparable within an allelic series)	12.3 upbm affinity estimate (log intensity, higher = more binding, comparable within an allelic series)	13.3 upbm affinity estimate (log intensity, higher = more binding, comparable within an allelic series)	13.2 upbm affinity estimate (log intensity, higher = more binding, comparable within an allelic series)
